From PubChem BioAssay (NCATS)
Where “and” joins values, the source holds several entries; their conditions need not be identical. Equal entries are not always repeated. Results filed as inconclusive are left out. Calls of active or inactive are those of the source. The call rests on the fitted dose curve; in most records, active means well fitted curve in the direction sought with a large enough effect; inconclusive means small, poorly fitted or top-dose-only effect, or another doubt; inactive means no such curve, though single readings can be large; an effect the other way counts as inactive or inconclusive.

Experiments:
KB-3-1 = experiment: Cytotoxic Profiling of Annotated Libraries Using Quantitative High-Throughput Screening (AID 1296008); conditions: Five cell lines viability, CellTiter-Glo ATP luminescence, 48-72 h; max response: stronger effect = lower value; further: nearly all actives have a fitted effect of over 60% in size
Outline: (§1)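 Cells exposed to compounds for 48 or 72 hr at 37 degrees Celsius. Viability read as ATP-coupled luminescence with CellTiter-Glo after 10 min at room temperature.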

NIH3T3 [1] = experiment: as above; conditions: Five cell lines viability, CellTiter-Glo ATP luminescence, 48-72 h; max response: stronger effect = lower value
Outline: as §1

HACAT = experiment: qHTS assay to identify novel small-molecules to repurpose for Merkel cell carcinoma treatment (AID 1296009); conditions: MCC and control cell lines, CellTiter-Glo viability, 72 h; at 44.8 µM (top of the series) unless noted; further: nearly all actives have a fitted effect of over 60% in size; further: potency means the concentration at half of the fitted maximal effect
Outline: (§2)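 Dose-response viability screen; 72 hr exposure at 37 degree celsius; CellTiter-Glo added, 10 min room temperature, luminescence read; RLUs scaled between no-cell and DMSO wells.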

MCC-13 = experiment: as above; conditions: MCC and control cell lines, CellTiter-Glo viability, 72 h; series mostly up to 46 µM
Outline: as §2

MKL-1 = experiment: as above; conditions: MCC and control cell lines, CellTiter-Glo viability, 72 h; series mostly up to 46 µM
Outline: as §2

MKL-2 = experiment: as above; conditions: MCC and control cell lines, CellTiter-Glo viability, 72 h; series mostly up to 46 µM
Outline: as §2

UISO = experiment: as above; conditions: MCC and control cell lines, CellTiter-Glo viability, 72 h; series mostly up to 46 µM
Outline: as §2

WaGa = experiment: as above; conditions: MCC and control cell lines, CellTiter-Glo viability, 72 h; series mostly up to 46 µM
Outline: as §2

MCC-26 = experiment: as above; conditions: MCC and control cell lines, CellTiter-Glo viability, 72 h; series mostly up to 46 µM
Outline: as §2

NIH3T3 [2] = experiment: as above; conditions: MCC and control cell lines, CellTiter-Glo viability, 72 h; series mostly up to 44.8 µM
Outline: as §2

C33A = experiment: Primary qHTS to identify gynecologic anti-cancer compounds using libraries of approved drugs and bioactive compounds (AID 1345084); conditions: Gynecologic cancer cell panel viability, ATPlite luminescence, 48 h; series mostly up to 57.5 µM; further: nearly all actives have a fitted effect of over 55% in size; further: potency means the concentration at half of the fitted maximal effect
Outline: (§3)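 Luminescence from the ATPlite ATP-monitoring reagent indicates viable cell number; lower signal means cytotoxicity. Cells received compound 16 h after seeding and were exposed for 48 h across five concentrations.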

CASKI = experiment: as above; conditions: Gynecologic cancer cell panel viability, ATPlite luminescence, 48 h; series mostly up to 57.5 µM
Outline: as §3

Es-2 = experiment: as above; conditions: Gynecologic cancer cell panel viability, ATPlite luminescence, 48 h; series mostly up to 57.5 µM
Outline: as §3

HeLa = experiment: as above; conditions: Gynecologic cancer cell panel viability, ATPlite luminescence, 48 h; series mostly up to 57.5 µM
Outline: as §3

Hek293T = experiment: as above; conditions: Gynecologic cancer cell panel viability, ATPlite luminescence, 48 h, control line for the selectivity index; series mostly up to 57.5 µM
Outline: as §3

JEG-3 = experiment: as above; conditions: Gynecologic cancer cell panel viability, ATPlite luminescence, 48 h; series mostly up to 57.5 µM
Outline: as §3

OV90 = experiment: as above; conditions: Gynecologic cancer cell panel viability, ATPlite luminescence, 48 h; series mostly up to 57.5 µM
Outline: as §3

PA-1 = experiment: as above; conditions: Gynecologic cancer cell panel viability, ATPlite luminescence, 48 h; series mostly up to 57.5 µM
Outline: as §3

CAOV3 = experiment: as above; conditions: Gynecologic cancer cell panel viability, ATPlite luminescence, 48 h; series mostly up to 57.5 µM
Outline: as §3
On the % scale 0 is the no-effect control and ±100 the full control effect.

O=[N+]([O-])c1ccc(Nc2ccccc2-c2ccccc2)c2nonc12
inactive: max response (KB-3-1) -18.3% | max response (NIH3T3 [1]) -25.2% | outcome (HACAT) | Potency (MCC-13) | Potency (MKL-1) | Potency (MKL-2) | Potency (UISO) | Potency (WaGa)

Cc1ccc(S(=O)(=O)OCC(=O)Nc2ccc(C(=O)O)c(O)c2)cc1
inactive: outcome (KB-3-1) | max response (NIH3T3 [1]) -0.735% | outcome (HACAT) | Potency (MCC-13) | Potency (MCC-26) | Potency (MKL-2) | Potency (UISO)

CN[C@@H]1[C@@H](O)[C@@H](O[C@@H]2[C@@H](O)[C@H](O[C@H]3O[C@H](CN)[C@@H](O)[C@H](O)[C@@H]3O)[C@@H](N)C[C@@H]2NC(=O)[C@@H](O)CN)OC[C@]1(C)O
inactive: max response (KB-3-1) 1.73% | outcome (NIH3T3 [1]) | outcome (HACAT) | Potency (MCC-13) | Potency (MCC-26) | Potency (MKL-1) | Potency (NIH3T3 [2]) | Potency (UISO) | Potency (WaGa)

CO[C@H]1C=CO[C@@]2(C)Oc3c(C)c(O)c4c(O)c(c(C=NN5CCN(C)CC5)c(O)c4c3C2=O)NC(=O)C(C)=CC=C[C@H](C)[C@H](O)[C@@H](C)[C@@H](O)[C@@H](C)[C@H](OC(C)=O)[C@H]1C
inactive: max response (KB-3-1) 0.835% | max response (NIH3T3 [1]) -3.12% | outcome (HACAT) inactive [at 9.27 µM] | activity change, negative = cytotoxicity (MCC-13) -0.156% [at 9.22 µM] | activity change, negative = cytotoxicity (MKL-1) -4.29% [at 9.22 µM] | activity change, negative = cytotoxicity (MKL-2) -21.3% [at 9.22 µM] | activity change, negative = cytotoxicity (UISO) 4.05% [at 9.22 µM] | activity change, negative = cytotoxicity (WaGa) -1.76% [at 9.22 µM]

CN(C)CCOc1ccc(-c2nc(-c3ccc4c(c3)CCC4=NO)c(-c3ccncc3)[nH]2)cc1
active: Potency (MKL-2) 14.8 µM
inactive: max response (KB-3-1) 2.27% | max response (NIH3T3 [1]) 1.65% | outcome (HACAT) | Potency (MCC-13) | Potency (MCC-26) | Potency (UISO)

CCC(=O)NCC[C@@H]1CCc2ccc3c(c21)CCO3
inactive: max response (KB-3-1) -2.73% | outcome (NIH3T3 [1]) | outcome (HACAT) | Potency (MCC-13) | Potency (MCC-26) | Potency (MKL-1) | Potency (NIH3T3 [2]) | Potency (UISO) | Potency (WaGa)

NC(N)=Nc1nc(CSCCC(N)=NS(N)(=O)=O)cs1
inactive: max response (KB-3-1) 6.28% | outcome (NIH3T3 [1]) | outcome (HACAT) | Potency (MCC-13) | Potency (MKL-1) | Potency (NIH3T3 [2]) | Potency (UISO)

CCCCCCOC(=O)N=C(N)c1ccc(NCc2nc3cc(C(=O)N(CCC(=O)OCC)c4ccccn4)ccc3n2C)cc1
inactive: max response (KB-3-1) 5.67% | max response (NIH3T3 [1]) 3.96% | outcome (HACAT) | Potency (MCC-13) | Potency (MCC-26) | Potency (MKL-2) | Potency (UISO) | Potency (WaGa)

COC1CCC(C(=O)c2ccc3nc4c(cc3c2)CCCO4)CC1 (stereo unspecified)
inactive: max response (KB-3-1) -15.4% | max response (NIH3T3 [1]) -7.67% | outcome (HACAT) | Potency (MCC-13) | Potency (MCC-26) | Potency (MKL-1) | Potency (MKL-2) | Potency (WaGa)

COc1cc([C@H]2Oc3cc([C@H]4Oc5cc(O)cc(O)c5C(=O)[C@H]4O)ccc3O[C@H]2CO)ccc1O
inactive: max response (KB-3-1) -0.459% | max response (NIH3T3 [1]) 0.0248% | outcome (HACAT) | Potency (MCC-13) | Potency (MCC-26) | Potency (MKL-1) | Potency (UISO) | Potency (WaGa)

Cc1ccc(NC(=O)c2cccc(N(C)C)c2)cc1NC(=O)c1ccc(O)cc1
inactive: max response (KB-3-1) 5.76% | max response (NIH3T3 [1]) 3.99% | outcome (HACAT) | Potency (MCC-13)
active: Potency (MKL-1) 8.33 µM | Potency (MKL-2) 2.96 µM | Potency (WaGa) 8.33 µM

N[C@@H](CC(=O)N1CCn2c(nnc2C(F)(F)F)C1)Cc1cc(F)c(F)cc1F
inactive: max response (KB-3-1) -6.59% | max response (NIH3T3 [1]) -2.27% | outcome (HACAT) | Potency (MCC-13) | Potency (MKL-1) | Potency (MKL-2) | Potency (UISO) | Potency (WaGa)

C[C@@H](NC(=O)c1ncnc(N)c1Cl)c1ncc(C(=O)Nc2cc(C(F)(F)F)c(Cl)cn2)s1
inactive: outcome (KB-3-1) | max response (NIH3T3 [1]) -5.83% and 1.58% | outcome (HACAT) | Potency (MCC-13) | Potency (MCC-26) | Potency (MKL-1) | Potency (MKL-2) | Potency (UISO) | Potency (WaGa) | Potency (C33A) | Potency (CASKI) | Potency (Es-2) | Potency (HeLa) | Potency (Hek293T) | Potency (JEG-3) | Potency (PA-1)
active: Potency (OV90) 10 µM

N#CC(c1ccc(Cl)cc1)c1c(Cl)cc(-n2ncc(=O)[nH]c2=O)cc1Cl (stereo unspecified)
inactive: max response (KB-3-1) 0.338% | max response (NIH3T3 [1]) -0.315% | outcome (HACAT) | Potency (MCC-13) | Potency (MCC-26) | Potency (UISO)
active: Potency (WaGa) 13.2 µM

Cc1ccc2c(c1)c1c(n2CCc2ccc(C)nc2)CCN(C)C1
inactive: max response (KB-3-1) 2.15% | max response (NIH3T3 [1]) 1.43% | outcome (HACAT) | Potency (MCC-13) | Potency (MCC-26) | Potency (MKL-1) | Potency (MKL-2) | Potency (UISO) | Potency (WaGa) | Potency (HeLa) | Potency (JEG-3) | Potency (OV90)

CN(C)CCOc1cc(-c2cn[nH]c2)ccc1NC(=O)C1COc2ccccc2O1 (stereo unspecified)
inactive: max response (KB-3-1) -7.59% and -3.43% | max response (NIH3T3 [1]) -6.62% | outcome (HACAT) | Potency (MCC-26) | Potency (C33A) | Potency (CAOV3) | Potency (CASKI) | Potency (Es-2) | Potency (HeLa) | Potency (Hek293T) | Potency (JEG-3) | Potency (OV90) | Potency (PA-1)

c1cc(OCCN2CCCCC2)cc(-c2n[nH]c3ccc(-c4ncn[nH]4)cc23)c1
active: Potency (WaGa) 18.7 µM
inactive: max response (KB-3-1) -21.9% | max response (NIH3T3 [1]) -3.48% and 4.45% | outcome (HACAT) | Potency (MCC-13) | Potency (MCC-26) | Potency (MKL-1) | Potency (C33A) | Potency (CASKI) | Potency (Es-2) | Potency (HeLa) | Potency (Hek293T) | Potency (JEG-3) | Potency (OV90) | Potency (PA-1)

CC(=O)NCCC(=O)N[C@@H](CCC(N)=O)C(=O)N[C@@H](CO)C(=O)N[C@@H](CCC(N)=O)C(=O)N[C@@H](CCC(N)=O)C(=O)N[C@H](C(=O)N[C@@H](Cc1ccccc1)C(=O)N[C@]1(C)CCCCCCC=CCCC[C@@](C)(C(=O)N[C@@H](CCC(N)=O)C(=O)N[C@@H](CC(N)=O)C(N)=O)NC(=O)[C@H](CC(C)C)NC(=O)[C@H](CC(C)C)NC(=O)[C@@H](CCCNC(=N)N)NC(=O)[C@H](Cc2c[nH]c3ccccc23)NC(=O)[C@H](CC(C)C)NC(=O)[C@H](CC(N)=O)NC1=O)[C@H](C)O
inactive: outcome (KB-3-1) | max response (NIH3T3 [1]) 0.272% | outcome (HACAT) | Potency (MCC-13) | Potency (MCC-26) | Potency (MKL-1) | Potency (UISO) | Potency (WaGa)
